Source: PubChem BioAssay AID1851 (National Center for Advancing Translational Sciences (NCATS), 2009)
Among all 16,000 compounds or so, about 4,000 (25%) were called active. Another 26% or so got no clear call; they are omitted. A selection follows. Values without a mark were called inactive. The call rests on the fitted dose curve; in most records, active means well fitted curve in the direction sought with a large enough effect; inconclusive means small, poorly fitted or top-dose-only effect, or effect the other way; inactive means no such curve, though single readings can be large or run the other way.

These compounds were tested against Cytochrome P450 2C9 (Homo sapiens) (UniProt P11712) (assay: Cytochrome panel assay with activity outcomes). Conditions: recombinant CYP, pro-luciferin dealkylation, luminescence, p450-cyp2c9; series mostly up to 57.1 µM; activity, negative = inhibition: at the top concentration.
On the % scale 0 is the no-effect control and ±100 the full control effect.

Sequence of Cytochrome P450 2C9 (Homo sapiens) (P11712 whole entry, looked up): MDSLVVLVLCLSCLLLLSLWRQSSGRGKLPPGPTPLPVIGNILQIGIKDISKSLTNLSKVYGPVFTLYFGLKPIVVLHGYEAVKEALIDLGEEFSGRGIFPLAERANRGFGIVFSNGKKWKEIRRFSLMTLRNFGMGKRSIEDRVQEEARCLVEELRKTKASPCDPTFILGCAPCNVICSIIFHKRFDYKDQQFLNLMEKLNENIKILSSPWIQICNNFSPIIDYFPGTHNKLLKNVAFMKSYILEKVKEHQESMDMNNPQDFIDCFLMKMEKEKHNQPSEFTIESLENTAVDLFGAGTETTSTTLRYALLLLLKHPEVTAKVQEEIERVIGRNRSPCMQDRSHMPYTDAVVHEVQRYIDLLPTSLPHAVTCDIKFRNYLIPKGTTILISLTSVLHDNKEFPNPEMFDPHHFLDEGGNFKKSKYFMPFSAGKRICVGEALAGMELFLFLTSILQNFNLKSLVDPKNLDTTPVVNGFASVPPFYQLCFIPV

Compound	activity, negative = inhibition	AC50
COc1cccc(-c2cc(NCc3ccccc3)ncn2)c1	-1.27% [at 2.29 µM]	
C=CCn1c(=O)c2c(nc(Br)n2Cc2ccccc2Cl)n(C)c1=O		14.1 µM (active)
COc1ccc(CSc2nnnn2C)cc1[N+](=O)[O-]	-23.5%	
COc1cccc(Cn2nnc3c(=O)[nH]c(C4CCCN(C(=O)c5ccccc5Cl)C4)nc32)c1 (stereo not given)		5.01 µM (active)
CCN(c1ccccc1)c1cc(NC)[n+](C)c(C)n1	5.78%	
CN(C(=O)CCCOc1ccc2[nH]c(=O)ccc2c1)C1CCCCC1	25.2%	
CC1=C(C(=O)OCc2ccccc2)C(c2ccc3ccccc3c2)NC(=O)N1CCCCCC(=O)O (stereo not given)		7.94 µM (active)
Cc1ccc(C)c(S(=O)(=O)NC(C)C(=O)Nc2ccc(-c3nc4ccccc4s3)cc2)c1 (stereo not given)	9.42%	
Cc1cc(C)c(C)c(S(=O)(=O)ON2C(=O)c3ccccc3C2=O)c1C	14%	
COc1ccc(OC)c(NC(=O)c2c3c(nc4ccccc24)CCC3)c1		14.1 µM (active)
O=S(=O)(NCc1cc(-c2ccccc2)no1)c1ccc(Cl)cc1	-25.6%	
CCNc1ncc2ncc(=O)n(C[C@H]3CCCO3)c2n1	29.3%	
Cn1c(=O)n(-c2ccc(Cl)cc2)c(=O)c2c3c(sc21)COC(C)(C)C3		10 µM (active)
O=S(=O)(O)[C@@H](CO)c1ccccc1 (tested in a mixture with another compound)	-2.54% [at 11.4 µM]	
Cc1ccc(NC(=S)NC(=O)c2c(-c3ccccc3Cl)noc2C)cc1		1.41 µM (active)
COc1ccc(O[C@H]2C=C[C@@H](c3ccccc3)O[C@H]2CO/N=C2/c3cc(OC)ccc3O[C@@H](c3cccc(OC)c3)[C@H]2O)cc1		3.16 µM (active)
O=C(CSC1=NCCN1)Nc1ccccc1	2.48% [at 11.4 µM]	
O=C(Oc1ccccc1)N1CCC2(CCCN(c3ccc(-c4ccccc4)cc3)C2)CC1	17.5%	
COc1ccc(-n2c(=O)cnc3cnc(N(C)C)nc32)cc1	-5.06%	
Cc1ccc(OCC(O)Cn2c3ccccc3c3ccccc32)cc1 (stereo not given)		4.47 µM (active)
COc1ccc(NC2=NCC(=O)N2Cc2cccs2)cc1		14.1 µM (active)
O=C(N/N=C/c1ccccn1)c1ccco1	61.6%	

Compound	activity, negative = inhibition	AC50
O=C(CCNC(=O)c1ccccc1)OCN1C(=O)c2ccccc2C1=O	-12.5%	
CO[C@H]1COC(=O)C/C=C\[C@@H](C)COC(=O)[C@@H](C)NC(=O)C/C=C\[C@@H]1C	-12.1% [at 11.4 µM]	
NC(=O)[C@H]1CC2(CC(c3cccc(NC(=O)c4ccccc4)c3)=NO2)CN1C(=O)[C@H]1CCC(=O)N1 (stereo not given in full)	-2.82%	
O=C(CSc1nc2ccc([N+](=O)[O-])cc2s1)c1ccc2ccccc2c1	-5.5% [at 11.4 µM]	
COC(=O)c1ccc(Oc2coc3cc(OCc4cnn(-c5ccccc5)c4)ccc3c2=O)cc1	28.5%	
O=C(NCCCN1CCC(Cc2ccccc2)CC1)C1CCN(S(=O)(=O)N2CCOCC2)CC1	-2.95%	
CN(C)c1ncc2nc(-c3ccccc3)c(=O)n(C)c2n1		10 µM (active)
Cc1ccccc1-n1ncc2c(SCC(=O)N3c4ccccc4CC3C)ncnc21 (stereo not given)		10 µM (active)
C#CCCCO/N=C1/C[C@@H](O)[C@@H](O)[C@@H]2[C@@H]3C(=O)N([C@@H](C)c4ccccc4)C(=O)[C@H]3CC[C@@H]12	-23.8% [at 11.4 µM]	
COc1cccc2c(=O)c(C(=O)NCc3cccs3)c[nH]c12		6.31 µM (active)
Nc1ncnc2c1ncn2[C@H]1O[C@@H](C(=O)O)[C@@H](O)[C@H]1O	20% [at 11.4 µM]	
Cc1ccccc1CNc1ncnc2c1ncn2[C@@H]1O[C@@H](CO)[C@H](O)[C@@H]1O	5.73%	
CN(C)CN1CSC(=S)N(CN(C)C)C1		3.16 µM (active)
Cc1ccccc1NC(=O)C1CC(=O)N(c2ccc3c4c(cccc24)CC3)C1 (stereo not given)	12.2%	
CCC[C@@H]1O[C@@H]2C[C@@H]3[C@H]4CCC5=CC(=O)C=C[C@@]5(C)[C@H]4[C@H](O)C[C@@]3(C)[C@@]2(C(=O)CO)O1	-19% [at 25.6 µM]	
CCOC(=O)CN1C(=O)Nc2ccc(Br)cc2C1c1ccccc1 (stereo not given)		6.31 µM (active)
Cc1cccc(-c2n[nH]c([N+](=O)[O-])n2)c1		20 µM (active)
Fc1ccccc1NC(=S)NCCc1ccccc1		7.94 µM (active)
Cc1c(NC(C)C)c(=O)n(-c2ccccc2)n1C	-9.77% [at 25.6 µM]	
Cc1nnc(SCc2nc(N)nc(Nc3ccccc3)n2)s1		10 µM (active)
COc1cc(CNCCc2ccccc2)ccc1OCC(=O)NC(C)(C)C	-0.348%	
Clc1ccc(C2=C3CCCCn4c(-c5ccccc5)c[n+](c43)C2)cc1	-19.6%	

Compound	activity, negative = inhibition	AC50
O=c1cnc2cnc(Nc3ccccc3)nc2n1C[C@H]1CCCO1	-25.1%	
C[N+](C)(C)c1ncnc2c1ncn2[C@@H]1CCCCO1	8.84% [at 11.4 µM]	
CC(C)COP(=O)(OCC(C)C)C(O)c1ccccc1F (stereo not given)	-25%	
N[C@@H](C(=O)O)c1ccc(C(=O)O)c(O)c1	-29%	
COCC(=O)N1CCC2(CC1)CN(c1ccccn1)C2		inactive
CCCCNN	-5.3% [at 11.4 µM]	
COc1ccc2c(c1)CCc1sc(NC(=O)c3ccc(C)cc3)nc1-2		5.01 µM (active)
c1ccc(C(CCN2CC3CCC(CC3)C2)c2ccccc2)cc1	8.36% [at 11.4 µM]	
O=C(NC[C@@H](O)CO)c1c(I)c(C(=O)NC[C@@H](O)CO)c(I)c(N(CCO)C(=O)CO)c1I	16.1% [at 25.6 µM]	
COc1ccc(/C=N/n2c(C)nnc2C)c(OC)c1	-19.1%	
CCOC(=O)c1[nH]c2ccc(OC)cc2c1NC(=O)c1ccc2c(c1)OCO2		14.1 µM (active)
O=C(Nc1ccc(Cl)cc1)c1cnc(-c2ccccc2)nc1-c1ccccc1		0.794 µM (active)
CCCCCCCCCCCCCCCC(=O)NC(C)C	-0.628%	
Cc1cccc(CNc2ncncc2-c2ccccc2Cl)c1	7.19% [at 2.29 µM]	
COc1cccc(NC(=S)NN2CCN(C)CC2)c1	-10.9%	
O=C1c2ccccc2NC(c2ccc(F)cc2)N1Cc1ccco1 (stereo not given)		3.16 µM (active)
O=C(c1coc2ccccc2c1=O)N1CCN(c2cccc(C(F)(F)F)c2)CC1		12.6 µM (active)
CS(=O)(=O)Nc1cccc(-c2cncnc2NCc2cccnc2)c1	-3.43% [at 2.29 µM]	
Cn1cc(-c2nc3cnc(Oc4ccccc4)nc3n(C3CC3)c2=O)c2ccccc21	-16.2%	
C(/C=C\c1ccccc1)=Nc1ccc2c(c1)Cc1ccccc1-2	-24.1% [at 11.4 µM]	
Cc1cc(=O)oc(C)c1C(=O)N1CCCCC1	1.7%	
